From PubChem BioAssay (NCI)
About 83,000 compounds went through this panel and 20% of them were active in at least one assay; those are over-represented in the sample as a whole.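 Compound tested at a single concentration for 48 hours in 96-well plates; a percent growth value below 10 was scored as active.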 Calls of active or inactive are those of the source.

What was measured:
Assay in all cases: NCI-60 one-dose screen, 48 h (100 = growth as untreated, 0 = no growth, -100 = all killed)
Details in all cases: 10 µM unless noted
SR leukemia = system: SR leukemia
RPMI-8226 leukemia = system: RPMI-8226 leukemia
OVCAR-8 ovarian = system: OVCAR-8 ovarian
OVCAR-5 ovarian = system: OVCAR-5 ovarian
OVCAR-4 ovarian = system: OVCAR-4 ovarian
SK-OV-3 ovarian = system: SK-OV-3 ovarian
IGROV1 ovarian = system: IGROV1 ovarian
OVCAR-3 ovarian = system: OVCAR-3 ovarian
HS 578T breast = system: HS 578T breast
NCI/ADR-RES ovarian = system: NCI/ADR-RES ovarian
T-47D breast = system: T-47D breast
BT-549 breast = system: BT-549 breast
MDA-MB-435 melanoma = system: MDA-MB-435 melanoma
SW-620 colon = system: SW-620 colon
MCF7 breast = system: MCF7 breast
HCT-116 colon = system: HCT-116 colon
HCC-2998 colon = system: HCC-2998 colon
KM12 colon = system: KM12 colon

Measured: growth

CCCCCCCC/C=C\CCCCCCCCOc1ccc(CC(=O)NCC[N+](C)(C)C)cc1
active: IGROV1 ovarian 6.27%
inactive: SR leukemia 62.4% | RPMI-8226 leukemia 40.9% | OVCAR-8 ovarian 54.8% | OVCAR-5 ovarian 27.5% | OVCAR-4 ovarian 72.2% | SK-OV-3 ovarian 93.6% | OVCAR-3 ovarian 83.3% | HS 578T breast 76.7% | NCI/ADR-RES ovarian 94.4% | T-47D breast 85% | BT-549 breast 74.3% | MDA-MB-435 melanoma 86.5% | SW-620 colon 74.2% | MCF7 breast 73.7% | HCT-116 colon 68.2% | HCC-2998 colon 43.1% | KM12 colon 35.7%

CC1(C)O[C@H]2OC3CCC(=O)CC3(O)[C@H]2O1 (stereo not given in full)
inactive: SR leukemia 107% | RPMI-8226 leukemia 96% | OVCAR-8 ovarian 98.2% | OVCAR-5 ovarian 107% | OVCAR-4 ovarian 110% | SK-OV-3 ovarian 94.9% | IGROV1 ovarian 108% | OVCAR-3 ovarian 104% | HS 578T breast 97% | NCI/ADR-RES ovarian 102% | T-47D breast 91.8% | BT-549 breast 104% | MDA-MB-435 melanoma 112% | SW-620 colon 105% | MCF7 breast 108% | HCT-116 colon 95.1% | HCC-2998 colon 98.7% | KM12 colon 102%

C/C(=C(/c1ccc(Cl)cc1)c1ccc(OCCCN(C)C)cc1)c1ccc(Cl)cc1
inactive: RPMI-8226 leukemia 55.6% | OVCAR-8 ovarian 96.1% | OVCAR-5 ovarian 101% | OVCAR-4 ovarian 104% | SK-OV-3 ovarian 120% | IGROV1 ovarian 85.7% | OVCAR-3 ovarian 86.3% | HS 578T breast 87.1% | NCI/ADR-RES ovarian 97.7% | T-47D breast 69.1% | BT-549 breast 111% | MDA-MB-435 melanoma 92.6% | SW-620 colon 64% | MCF7 breast 34.3% | HCT-116 colon 52.4% | HCC-2998 colon 101% | KM12 colon 79.9%
active: SR leukemia -2.36%

CCCCCCCCn1ccc2cc(NC(=O)Cn3cc(CN4CCOCC4)nn3)ccc21
inactive: SR leukemia 87.6% | RPMI-8226 leukemia 94.8% | OVCAR-8 ovarian 102% | OVCAR-5 ovarian 91.1% | OVCAR-4 ovarian 99.5% | SK-OV-3 ovarian 111% | IGROV1 ovarian 96.4% | OVCAR-3 ovarian 98.2% | HS 578T breast 90% | NCI/ADR-RES ovarian 115% | T-47D breast 93.4% | BT-549 breast 78.2% | MDA-MB-435 melanoma 99.7% | SW-620 colon 97.4% | MCF7 breast 89.5% | HCT-116 colon 92.5% | HCC-2998 colon 113% | KM12 colon 93.3%

CC(C(=O)O)n1c(O)c(C=Nc2cccnc2)sc1=S (stereo not given)
inactive: SR leukemia 97.8% | RPMI-8226 leukemia 83.6% | OVCAR-8 ovarian 90.7% | OVCAR-5 ovarian 98.9% | OVCAR-4 ovarian 92.4% | SK-OV-3 ovarian 98.4% | IGROV1 ovarian 84.2% | OVCAR-3 ovarian 105% | HS 578T breast 74.9% | NCI/ADR-RES ovarian 98.7% | T-47D breast 81.2% | BT-549 breast 89.2% | MDA-MB-435 melanoma 100% | SW-620 colon 102% | MCF7 breast 86.7% | HCT-116 colon 89.4% | HCC-2998 colon 111% | KM12 colon 98.7%

S=c1ssnc1-c1cccs1
active: IGROV1 ovarian -4.8%
inactive: SR leukemia 98.6% | RPMI-8226 leukemia 97.3% | OVCAR-8 ovarian 113% | OVCAR-5 ovarian 115% | OVCAR-4 ovarian 99.8% | SK-OV-3 ovarian 98.4% | OVCAR-3 ovarian 78.9% | HS 578T breast 46.6% | NCI/ADR-RES ovarian 97.2% | T-47D breast 92.6% | BT-549 breast 116% | MDA-MB-435 melanoma 83.9% | SW-620 colon 83.7% | MCF7 breast 91.6% | HCT-116 colon 89.4% | HCC-2998 colon 98.4% | KM12 colon 92.1%

C=C1C(=O)O[C@H]2[C@H]1CC/C(COC(=O)NCCCCCCCCNC(=O)OC/C1=C/CC[C@@]3(C)O[C@H]3[C@H]3OC(=O)C(=C)[C@@H]3CC1)=C\CC[C@@]1(C)O[C@@H]21
active: SR leukemia -37.6% | RPMI-8226 leukemia -42.8% | OVCAR-8 ovarian -51.2% | OVCAR-5 ovarian -79.6% | OVCAR-4 ovarian -82.9% | IGROV1 ovarian -74.3% | OVCAR-3 ovarian -94.1% | T-47D breast -45.7% | BT-549 breast -88.2% | MDA-MB-435 melanoma -89.9% | SW-620 colon -74.7% | MCF7 breast -55.2% | HCT-116 colon -79.2% | HCC-2998 colon -65.5% | KM12 colon -43.9%
inactive: SK-OV-3 ovarian 34.4% | HS 578T breast 17.4% | NCI/ADR-RES ovarian 43.9%

O=C(CSc1nc2ccc([N+](=O)[O-])cc2[nH]1)Nc1ccc(Br)cc1
active: RPMI-8226 leukemia 6.95% | T-47D breast 8.75%
inactive: SR leukemia 22.9% | OVCAR-8 ovarian 52.5% | OVCAR-5 ovarian 85.7% | OVCAR-4 ovarian 34.4% | SK-OV-3 ovarian 44.7% | IGROV1 ovarian 63.8% | OVCAR-3 ovarian 39.3% | HS 578T breast 78.7% | NCI/ADR-RES ovarian 59.3% | BT-549 breast 50.4% | MDA-MB-435 melanoma 46.5% | SW-620 colon 74.5% | MCF7 breast 64.5% | HCT-116 colon 28.2% | HCC-2998 colon 79.6% | KM12 colon 56.2%

Cc1ccc(C)c(-n2c(-c3ccc(Br)cc3)csc2=NC(=O)c2ccccc2F)c1
inactive: OVCAR-8 ovarian 65.3% | OVCAR-5 ovarian 112% | OVCAR-4 ovarian 40.6% | SK-OV-3 ovarian 86.9% | IGROV1 ovarian 213% | OVCAR-3 ovarian 75.5% | HS 578T breast 101% | NCI/ADR-RES ovarian 56.7% | T-47D breast 41.3% | BT-549 breast 28.7% | MDA-MB-435 melanoma 67.2% | SW-620 colon 69.6% | MCF7 breast 59.1% | HCT-116 colon 22.9% | HCC-2998 colon 117% | KM12 colon 60.8%
active: SR leukemia -11.5% | RPMI-8226 leukemia -11.2%

O=C1CC2C=CCN2C=C1NC(=O)C1CCCCC1 (stereo not given)
inactive: SR leukemia 103% | RPMI-8226 leukemia 107% | OVCAR-8 ovarian 109% | OVCAR-5 ovarian 102% | OVCAR-4 ovarian 105% | SK-OV-3 ovarian 111% | IGROV1 ovarian 105% | OVCAR-3 ovarian 98.9% | HS 578T breast 105% | NCI/ADR-RES ovarian 98.5% | T-47D breast 84% | BT-549 breast 117% | MDA-MB-435 melanoma 102% | SW-620 colon 107% | MCF7 breast 92.3% | HCT-116 colon 94.8% | HCC-2998 colon 88.3% | KM12 colon 96.1%

COc1cc2nc(Nc3cccc(F)c3)nc(Nc3cc(C)[nH]n3)c2cc1OC
active: SR leukemia -9.83% [20 µM] | RPMI-8226 leukemia -41.7% [20 µM] | OVCAR-8 ovarian -42.5% [20 µM] | OVCAR-5 ovarian -100% [20 µM] | OVCAR-4 ovarian -88.2% [20 µM] | SK-OV-3 ovarian -90% [20 µM] | IGROV1 ovarian -96.1% [20 µM] | OVCAR-3 ovarian -80.2% [20 µM] | HS 578T breast -59.3% [20 µM] | NCI/ADR-RES ovarian -57.8% [20 µM] | T-47D breast -45.8% [20 µM] | BT-549 breast -83.8% [20 µM] | MDA-MB-435 melanoma -88.7% [20 µM] | SW-620 colon -58.9% [20 µM] | MCF7 breast -66% [20 µM] | HCT-116 colon -68.2% [20 µM] | HCC-2998 colon -88.3% [20 µM] | KM12 colon -69.2% [20 µM]

O=C(NCc1ccc2c(c1)OCO2)NCC1CCCC(CNC(=O)NCc2ccc3c(c2)OCO3)C1 (stereo not given)
inactive: SR leukemia 95.2% | RPMI-8226 leukemia 102% | OVCAR-8 ovarian 100% | OVCAR-5 ovarian 108% | OVCAR-4 ovarian 96.1% | SK-OV-3 ovarian 99.1% | IGROV1 ovarian 106% | OVCAR-3 ovarian 108% | HS 578T breast 97.1% | NCI/ADR-RES ovarian 104% | T-47D breast 86.7% | BT-549 breast 96.3% | MDA-MB-435 melanoma 95.9% | SW-620 colon 98% | MCF7 breast 101% | HCT-116 colon 101% | HCC-2998 colon 102% | KM12 colon 105%

CCc1ccc(CCC(=O)Nc2ncc(Cc3ccc(Cl)cc3)s2)o1
active: OVCAR-3 ovarian 1.07% | HS 578T breast 2.63% | MDA-MB-435 melanoma -64.3%
inactive: SR leukemia 18.4% | RPMI-8226 leukemia 31.5% | OVCAR-8 ovarian 31.3% | OVCAR-5 ovarian 52.1% | OVCAR-4 ovarian 63.8% | SK-OV-3 ovarian 37.4% | IGROV1 ovarian 34.8% | NCI/ADR-RES ovarian 17.3% | T-47D breast 37% | BT-549 breast 61.3% | SW-620 colon 18.6% | MCF7 breast 20% | HCT-116 colon 29.3% | HCC-2998 colon 46.9% | KM12 colon 21.6%

CCCCCCCCCCCCCCCCCCOc1ccccc1CC(=O)OCC[N+]1(C)CCOCC1
inactive: SR leukemia 50.7% | RPMI-8226 leukemia 59.7% | OVCAR-8 ovarian 41% | OVCAR-5 ovarian 63.1% | OVCAR-4 ovarian 60.5% | SK-OV-3 ovarian 100% | OVCAR-3 ovarian 65.4% | HS 578T breast 55.1% | NCI/ADR-RES ovarian 104% | T-47D breast 84.9% | BT-549 breast 82.9% | MDA-MB-435 melanoma 82.4% | SW-620 colon 77.1% | MCF7 breast 79.8% | HCT-116 colon 65.6% | HCC-2998 colon 71.8% | KM12 colon 65.8%
active: IGROV1 ovarian -9.88%

Clc1nn2c(Cn3cnc4c(NCc5ccccc5)ncnc43)nnc2c2ccccc12
inactive: SR leukemia 17.2% | RPMI-8226 leukemia 37.7% | OVCAR-8 ovarian 33.2% | OVCAR-5 ovarian 74.2% | OVCAR-4 ovarian 37.9% | IGROV1 ovarian 24.8% | OVCAR-3 ovarian 45.8% | HS 578T breast 40.1% | NCI/ADR-RES ovarian 40.6% | T-47D breast 18.2% | BT-549 breast 25.8% | MDA-MB-435 melanoma 30.6% | SW-620 colon 48.2% | MCF7 breast 62.1% | HCT-116 colon 21.9% | HCC-2998 colon 56.1% | KM12 colon 58.9%
active: SK-OV-3 ovarian -18.5%
